Compounds with a hit are over-represented: about 3.9% of the library has one in this group of screens.
ATXN2 expr inh: Primary qHTS for Inhibitors of ATXN expression. HEK-293 ATXN2-luciferase reporter, luminescence, 24 h. Potency, µM (highest dose often 57 µM), inactives show at the top dose activity change, negative = inhibition, usual class: inhibitors. 0.72% of 360,000 active. AID 1745845, 2022; further: on the % scale 0 is the no-effect control and ±100 the full control effect; nearly all actives have a fitted effect of over 55% in size
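ATXN2-luciferase reporter cells (luciferase flanked by upstream and downstream ATXN2 gene portions) were treated 24 h at 37 °C with compounds at up to 57 uM. SteadyGlo luminescence gave expression; GF-AFC fluorescence gave viability.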
HepG2 tox: qHTS for Inhibitors of TGF-b: Cytotox Counterscreen | HepG2 CAGA-GFP viability, ATP luminescence, 18 h | Potency, µM (top dose mostly 46.1 µM), for inactives: at the highest dose activity change, negative = cytotoxicity, hits mostly cytotoxic | 0.76% of 410,000 active
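CellTiter-Glo luminescence gave cytotoxicity after 18 hours at 37 degrees C. The cells were HepG2 CAGA-GFP in 1% FBS DMEM, stimulated with 500 pg/mL TGF-beta after compound addition. %Activity was normalised to no-cell wells (complete cell-killing) and DMSO (no toxicity), and curves were fitted and classified.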
HT1080-NT tox: qHTS for induction of synthetic lethality in tumor cells producing 2HG: qHTS for the HT-1080-NT fibrosarcoma cell line; HT-1080-NT fibrosarcoma viability, CellTiter-Glo ATP luminescence, 48 h; 1.6% of 360,000 active; AID 686970, 2013; Potency, µM (series often up to 46.1 µM), inactives show at the top dose activity, negative = less viability, actives largely listed as cytotoxic;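 further: NT is the 2HG producing partner of a matched IDH1 knockdown line; 0% = DMSO-treated cells and -100% = media-only wells without cells; nearly all actives have a fitted effect of over 55% in size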
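A 48-hour cytotoxicity screen used HT-1080-NT cells plated 2 hours before compound delivery. ATP-based CellTiter-Glo luminescence measured viability, normalized to DMSO and no-cell controls.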
HT1080 IDH1KD tx: qHTS for induction of synthetic lethality in tumor cells producing 2HG: qHTS for the HT-1080-IDH1KD cell line. HT-1080 IDH1 knockdown viability, ATP luminescence, 48 h. Potency, µM (doses to about 46.1 µM), inactives show at the highest dose activity, negative = toxicity, usual class: cytotoxic. 2% of 360,000 active. AID 686971, 2013;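 further: 0% = DMSO wells and -100% = cell-free medium wells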
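HT-1080-IDH1KD cells (IDH1 knocked down), 750/well in RPMI with 5% FBS, treated with compound 48 h at 37 degrees C. Viability by CellTiter-Glo luminescence, normalised to DMSO and no-cell wells; concentration-response curves classed.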
TGFb SMAD3 inh: qHTS for Inhibitors of TGF-b | 1.2% of 410,000 active | Potency, µM (highest dose often 46.1 µM), for inactives: at the highest dose activity, negative = inhibition, most hits filed as inhibitors | HepG2 CAGA-GFP TGF-b/SMAD3 reporter, GFP fluorescence, 18 h; TGF-beta stimulated, 500 pg/mL final; further: on the % scale 0 is the no-effect control and ±100 the full control effect; nearly all actives have a fitted effect of over 65% in size
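GFP signal (ex488/em500-530) from TGF-beta-stimulated HEPG2 CAGA-GFP cells, 500 pg/mL final, 18 h at 37 degrees C in DMEM plus 1% FBS, normalized to unstimulated and DMSO-stimulated controls.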
ATXN viability: Viability Counterscreen for Primary qHTS for Inhibitors of ATXN expression. Potency, µM (series often up to 56.7 µM), actives largely listed as cytotoxic. 0.49% of 400,000 active. AID 651635, 2014. S2 cells (HEK-293 line with an ATXN2-luciferase reporter) viability, CellTiter-Fluor protease fluorescence, 24 h; further: nearly all actives have a fitted effect of over 40% in size
Active calls of the source: *; i = inactive; u = inconclusive; x = not tested or not shown; [ ] = another dose, or the depositor's remark. The call rests on the fitted dose curve; in most records, active means well fitted curve in the direction sought with a large enough effect; inconclusive means small, poorly fitted or top-dose-only effect, or another doubt; inactive means no such curve, though single readings can be large; an effect the other way counts as inactive or inconclusive. Potency means the concentration at half of the fitted maximal effect.

SMILES	ATXN2 expr inh	HepG2 tox	HT1080-NT tox	HT1080 IDH1KD tx	TGFb SMAD3 inh	ATXN viability
Cc1cc(/C=C2\SC(=S)NC2=O)c(C)n1-c1ccc(O)cc1	65%	-21%	u	u	-3%	u
COC(=O)c1c(CCl)noc1C(=O)NCC1CCCO1 (stereo not given)	11%	-4%	-18%	23µM*	-3%	i
Clc1ccc(CSc2nnc(-c3c[nH]c4ccccc34)o2)cc1	-25%	-69%	u	u	16µM*	i
CCc1ccccc1-n1nnc(-c2nsc(NC(=O)c3ccc(C)c(C)c3)n2)c1C	x	-40%	x	x	10µM*	x
CCOC(=O)C1=C(CN2CCN(c3cccc(Cl)c3)CC2)NC(=O)NC1c1ccc(Cl)cc1 (stereo not given)	-8%	-8%	x	x	-1%	i
CC1(C)Cc2c(sc(NC(=O)c3ccc(C(=O)c4ccccc4)cc3)c2C(N)=O)C(C)(C)N1	25µM*	18µM*	10µM*	9.2µM*	u	u
COc1ccc(NC(=O)CSc2oc(-c3ccco3)nc2S(=O)(=O)c2ccccc2)c(OC)c1	-12%	-3%	x	x	0%	i
COc1ccc(-n2ccc(-c3sc(NCc4cc(OC)c5c(c4)OCO5)nc3C)n2)cc1	x	x	x	x	x	i
Oc1ccc(Br)cc1-c1cc(-c2ccc(Cl)cc2)n[nH]1	-33%	-66%	23µM*	23µM*	u	u
CCN1CCN(c2cc3c(cc2F)c(=O)c(S(=O)(=O)c2cc(C)cc(C)c2)cn3CC)CC1	x	5%	x	x	-16%	x
C[C@H]1CN([C@@H](C)CO)S(=O)(=O)c2ccc(C3=CCCC3)cc2O[C@@H]1CN(C)C(=O)C1CCCCC1	u	-38%	u	u	u	20µM*
COc1ccc(C2C=C(c3ccccc3)Nc3nc(NS(=O)(=O)c4ccccc4)nn32)cc1 (stereo not given)	13%	-11%	x	x	24%	x
CCOC(=O)c1sc(NC(=O)c2ccc(OC(C)=O)cc2)nc1C	38%	-75%	-26%	29µM*	0%	i
CC(=O)c1cc2c(s1)-c1cc(F)ccc1OC2	u	-44%	6%	-2%	7.1µM*	x
CCN(CC)CCOC(=O)c1ccc(NC(=O)c2cc3c(=O)n(CC)c4ccccc4c3s2)cc1	-1%	-11%	x	x	-3%	i
CC(=O)Nc1ccc(NC(=O)c2nc(S(=O)(=O)Cc3ccc(F)cc3)ncc2Cl)cc1	x	4µM*	x	x	2.8µM*	x
CCCNC(=O)NCCc1ccncc1	-30%	-1%	8%	0%	2%	i
CCN1CCCC1CN(Cc1cc2ccc(C)cc2[nH]c1=O)C(=S)Nc1ccc(OC)cc1 (stereo not given)	-5%	13µM*	u	u	u	u
CCOc1ccc(/C=C2\SC(=S)N(CCCC(=O)NCCCN3CCOCC3)C2=O)cc1	8.9µM*	-15%	u	16µM*	u	u
COC(=O)C(=Cc1ccc(-c2ccsc2C(=O)OC)o1)C(=O)OC	-19%	-46%	u	21µM*	u	i
CCCCn1c(SCC(=O)Nc2nnc(CC)s2)nc2c1c(=O)n(C)c(=O)n2C	0%	-65%	u	2.8µM*	-10%	i
COc1ccc(CC(N)c2csc(NC(=O)c3ccc(OC)cc3)n2)cc1 (stereo not given)	-37%	-30%	u	-22%	u	i
CC(C)(C)n1ncc2c(=O)n(Cc3ccccc3F)cnc21	x	-17%	x	x	-7%	x
CNC[C@@H]1OCc2ccccc2-c2c(n(C)c3ccccc23)C(=O)N([C@H](C)CO)C[C@H]1C	u	-66%	u	-24%	u	32µM*
COc1cccc(CN2CCc3nnc(CCc4ccccc4)n3CC2)c1OC	x	x	x	x	x	i
SMILES	ATXN2 expr inh	HepG2 tox	HT1080-NT tox	HT1080 IDH1KD tx	TGFb SMAD3 inh	ATXN viability
CCn1cc(C(=O)NCCCO)c(=O)c2cc(F)c(N3CCN(C)CC3)cc21	x	4%	11%	6%	-10%	i
Cc1ccc(-n2nc(C(=O)N3CCN(c4ccccc4)CC3)c(=O)n(C)c2=O)cc1	14%	-2%	x	x	-25%	i
CCCCCCSc1cc(-c2nc3cc(C)ccn3c2NCCCC)ccc1OC	u	-50%	26µM*	23µM*	u	x
N#C/C(=C1/SC[C@@H](c2ccc(Cl)cc2Cl)S1)n1ccnc1	u	x	x	x	x	i
Cc1ccc(NC(=O)/C(C#N)=C/c2cn(CC(=O)NCc3ccco3)c3ccccc23)cc1C	12%	3%	24%	8%	-15%	x
CCn1c(C(=O)NCc2ccccc2)cc2sc(Cl)cc21	37%	-31%	x	x	u	i
O=C(NC(=S)Nc1cc(Cl)ccc1O)c1cccc(Br)c1	x	-41%	-25%	-23%	10µM*	i
O=C(c1ccc2c(=O)n3c(nc2c1)CCCCC3)N1CCN(c2ccccc2)CC1	1%	-15%	25%	17%	-24%	i
COc1ccc(NC(=O)/C(Cl)=C(/Cl)S(=O)Cc2ccccc2)cn1 (stereo not given)	2.8µM*	7.1µM*	5.8µM*	1.5µM*	4µM*	4.5µM*
C=C1C(=O)O[C@@H]2[C@H]1CC[C@H](C)[C@]1(O)CCC(=O)[C@@]21C	-18%	4%	u	u	u	u
Cc1onc(-c2ccccc2)c1C(=O)OCC(=O)Nc1ccc(OC(F)(F)F)cc1	u	-36%	-23%	-7%	13µM*	i
Cc1ccc(C)c(OCCn2c(C3CC(=O)N(Cc4ccc(F)cc4)C3)nc3ccccc32)c1 (stereo not given)	u	-104%	x	x	13µM*	x
CC(C)N(CCNCC(O)COc1ccc(C(C)(C)c2ccccc2)cc1)C(C)C (stereo not given)	u	-31%	29µM*	u	u	i
CC(=O)N(C)c1ccc(OCC(O)Cn2c3ccc(Cl)cc3c3cc(Cl)ccc32)cc1 (stereo not given)	u	14µM*	-16%	u	u	u
CCCNC(=O)c1ccc(CN2CCc3ccccc3C2)cc1	7%	-16%	-3%	-19%[9.24 µM]	-1%	i
CC(=O)N1CCc2c(sc(NC(=O)c3ccc(S(=O)(=O)N(C)C)cc3)c2C#N)C1	1%	13%	3%	10%	1%	i
COc1ccccc1C(=O)N1CCOc2ccc(CN3CCN(Cc4ccccn4)CC3)cc2C1	x	x	x	x	x	i
CCCN(C(=O)c1cc2c(=O)n(CC)c3ccccc3c2s1)c1ccccc1F	-8%	-20%	x	x	-3%	i

Compound activity: PubChem BioAssay, National Center for Advancing Translational Sciences (NCATS)
